Reference: PubChem BioAssay (Tox21)
Values without a mark were called inactive. Entries that show only a call come without a potency. The source made the active and inactive calls. Calls come from the whole dose curve; as a rule, active = well fitted activation curve with a large enough effect in the repeat runs; inconclusive = weak or mixed curves; inactive = flat fitted curve, though single readings scatter.

experiment: A CellTox Green Cytotoxicity Assay to monitor cytotoxicity in HepG2 cells - 0 hour (AID 1224882); settings: CellTox Green fluorescence; series mostly up to 76.8 µM; note: nearly all actives have a fitted effect of over 35% in size
Text: National Center for Advancing Translational Sciences [NCATS]
NIH Chemical Genomics Center [NCGC]
U.S. Environmental Protection Agency [EPA]
National Institutes of Environmental Health Sciences [NIEHS]
National Toxicology Program [NTP]
Cell-based models are critical for drug discovery. Determining the natural cytotoxic effects resulting from test compounds is an essential research activity. A CellTox Green Cytotoxicity Assay to monitor cytotoxicity in real time of continues cell culture during 40 hours of the compound treatment was used to screen Tox21 10K library compounds in HepG2 cells. CellTox Green Cytotoxicity Assay is a nonlytic, homogeneous, biofluorescent method to measure cytotoxicity in cell culture after experimental manipulation. The assay system uses a proprietary asymmetric cyanine dye that is excluded from viable cells but preferentially stains the dead cell's DNA. […] Viable cells produce no appreciable increases in fluorescence. Therefore, the fluorescence signal produced by the binding interaction with dead cell DNA is proportional to cytotoxicity.
The mixture of HepG2 cell suspension and reagents were dispensed at 600cells/6 ul/well in 1536-well tissue culture treated black solid bottom plates using a Multidrop dispenser. After the assay plates were incubated at a 37 C/5% CO2 incubator for 5 hours, 23 nL of compounds dissolved in DMSO, positive and negative controls was transferred to the assay plate by a pintool work station. The plates were incubated at 37 C for 40 hours. The fluorescence intensity were measured at 0h, 8h, 16h, 24h, 32h and 40h time points using ViewLux plate reader during compound treatment.

Structure (SMILES)	Potency	cytotoxicity
CCCCCCCCCCCC(=O)OCC	inactive	–
CCC1=C(C)CN(C(=O)NCCc2ccc(S(=O)(=O)NC(=O)NC3CCC(C)CC3)cc2)C1=O (stereo not given)	inactive	–
CC(C)C/C=C(\C=O)c1ccccc1	inactive	–
Cc1ccc(NC(=O)c2ccc(CN3CCN(C)CC3)cc2)cc1Nc1nccc(-c2cccnc2)n1	inactive	–
CC(O)CN (stereo not given)	inactive	–
CC1(C)CC(=O)CC(C)(C)N1	inactive	–
CCOC(OCC)OCC	inactive	–
O=[N+]([O-])c1ccccc1CCO	inactive	–
FC(F)(Cl)C(F)(Cl)Cl	inactive	–
CCCCCC1CCC(=O)O1 (stereo not given)	inactive	–
C(/C=C/C=C/Nc1ccccc1)=Nc1ccccc1	inactive	–
CC1=C(C)C(=O)C(CCCCC#CCCCC#CCO)=C(C)C1=O	inactive	–
SCCOCCOCCS	inactive	–
CCCCCCC/C=C/C=O	inactive	–
Cc1cc(C)c(C)c(O)c1	inactive	–
Cc1ccc(Cl)c(OCC(O)CNC(C)(C)C)c1 (stereo not given)	inactive	–
CC(=O)Nc1cccc(N)c1	inactive	–
CCc1c(C)[nH]c2c1C(=O)C(CN1CCOCC1)CC2 (stereo not given)	inactive	–
CCCCCCCCCCCCCCCCCCCl	–	0.682% [at 6.97 µM]
O=C1c2ccccc2C(=O)C1c1ccc2ccccc2n1	inactive	–

Structure (SMILES)	Potency	cytotoxicity
CCCCCCCCCCCCN1CCOCC1	inactive	–
COC(=O)c1cc(Cl)ccc1[N+](=O)[O-]	inactive	–
N#Cc1ccc(CC(=O)c2cccc(C(F)(F)F)c2)cc1	inactive	–
CCCOC(C)=O	inactive	–
O=C(OCCN1CCOCC1)c1cccnc1Nc1cccc(C(F)(F)F)c1	inactive	–
C[C@@H](O)[C@H]1C(=O)N2C(C(=O)O)=C(S[C@@H]3CN[C@H](CNS(N)(=O)=O)C3)[C@H](C)[C@H]12	inactive	–
CC(=O)Oc1cccc2c1C(=O)c1c(OC(C)=O)cc(C(=O)O)cc1C2=O	inactive	–
CO[C@@H]1[C@@H](O[C@@H]2O[C@H](C)[C@@H](O[C@H]3C[C@@](C)(O)[C@@H](O)[C@H](C)O3)[C@H](N(C)C)[C@H]2O)[C@@H](CC=O)C[C@@H](C)[C@@H](O[C@@H]2CC[C@H](N(C)C)[C@@H](C)O2)/C=C/C=C/C[C@@H](C)OC(=O)C[C@H]1OC(C)=O	inactive	–
CC(C)CC(C)(C)C	inactive	–
O=C(O)c1c2ccccc2cc2ccccc12	inactive	–
CCCC1CCCC(=O)O1 (stereo not given)	inactive	–
Cc1ccc2ccccc2c1[N+](=O)[O-]	inactive	–
CC(C)CCCCCCCOC(=O)c1ccc(C(=O)OCCCCCCCC(C)C)c(C(=O)OCCCCCCCC(C)C)c1	inactive	–
CCCC1CCOC(C)S1 (stereo not given)	inactive	–
CC/C=C\CCO	inactive	–
C[C@H]1C[C@H]2[C@@H]3CCC4=CC(=O)C=C[C@]4(C)[C@@]3(F)[C@@H](O)C[C@]2(C)[C@@]1(O)C(=O)COP(=O)(O)O	inactive	–
CCc1ccc2c(c1)C(=O)c1ccccc1C2=O	inactive	–
CC(C(=O)O)c1ccc2c(c1)Cc1cccnc1O2 (stereo not given)	inactive	–
O=C(c1ccco1)N1CCNCC1	inactive	–
COc1ccc(CN(CCN(C)C)c2ncccn2)cc1	inactive	–
